Results: the supplement of paper PMC12282887
± gives the standard deviation of the averaged measurements.

How the values were obtained:
Experiment in all cases: promoter activity interaction Z-score (Lux/OD deviation from empty-vector control); higher = stronger promoter induction by the compound
[1] = test system: E. coli BW25113 micFp lux reporter; settings: 38.1 µg/ml
In short: (§1)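 In 384-well plates, 40 µl LB Lennox cultures of E. coli BW25113 with low-copy luxCDABE promoter reporters grew at 37°C. Optical density at 600 nm and light output were recorded every 30 min for 12 h, with windows of 0–8 h for wild type and 1–9 h for deletion strains, and wells under 10% of the median growth value were left out. Each value is a Z-transformed residual of growth-normalised luminescence fitted against a control.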

[2] = test system: E. coli BW25113 ompFp lux reporter
In short: as §1

[3] = test system: E. coli BW25113 robp lux reporter
In short: as §1

[4] = test system: E. coli BW25113 soxSp lux reporter
In short: as §1

[5] = test system: E. coli BW25113 tolCp lux reporter
In short: as §1

[6] = 4.8 µg/ml, genetic background: wild type
[7] = 4.8 µg/ml, genetic background: ΔmarA
[8] = 4.8 µg/ml, genetic background: Δrob
[9] = 4.8 µg/ml, genetic background: ΔsoxS
[10] = 9.5 µg/ml, genetic background: wild type
[11] = 9.5 µg/ml, genetic background: ΔmarA
[12] = 9.5 µg/ml, genetic background: Δrob
[13] = 9.5 µg/ml, genetic background: ΔsoxS
[14] = 19 µg/ml, genetic background: wild type
[15] = 19 µg/ml, genetic background: ΔmarA
[16] = 19 µg/ml, genetic background: Δrob
[17] = 19 µg/ml, genetic background: ΔsoxS
[18] = 38.1 µg/ml, genetic background: wild type
[19] = 38.1 µg/ml, genetic background: ΔmarA
[20] = 38.1 µg/ml, genetic background: Δrob
[21] = 38.1 µg/ml, genetic background: ΔsoxS

In the case of `NC(N)=S` [Thiourea], the “promoter activity interaction Z-score” value ([1]; genetic background: Δrob) is reported as -0.0862 ± 0.063, the “promoter activity interaction Z-score” value ([1]; genetic background: ΔsoxS) is reported as -0.341 ± 0.12 and the “promoter activity interaction Z-score” value [2, 6] is reported as 0.0411 ± 0.63. For the same molecule, the “promoter activity interaction Z-score” value [2, 7] was 0.273 ± 0.023, the “promoter activity interaction Z-score” value [2, 8] was 0.0473 ± 0.84 and the “promoter activity interaction Z-score” value [2, 9] was -0.209 ± 0.4. For the same molecule, the “promoter activity interaction Z-score” value [2, 10] was 0.331 ± 0.68, the “promoter activity interaction Z-score” value [2, 11] was 0.292 ± 0.32 and the “promoter activity interaction Z-score” value [2, 12] was 0.271 ± 0.042. For the same molecule, the “promoter activity interaction Z-score” value [2, 13] was -0.0695 ± 0.25, the “promoter activity interaction Z-score” value [2, 14] was 0.307 ± 0.13 and the “promoter activity interaction Z-score” value [2, 15] was 0.189 ± 0.15. The “promoter activity interaction Z-score” value [2, 16] was -0.133 ± 0.22, the “promoter activity interaction Z-score” value [2, 17] was -0.0487 ± 0.067 and the “promoter activity interaction Z-score” value [2, 18] was 0.484 ± 0.11. The “promoter activity interaction Z-score” value [2, 19] was 0.567 ± 0.37, the “promoter activity interaction Z-score” value [2, 20] was 0.804 ± 0.41 and the “promoter activity interaction Z-score” value [2, 21] was 0.352 ± 0.25. The “promoter activity interaction Z-score” value [3, 6] was 0.198 ± 0.54, the “promoter activity interaction Z-score” value [3, 7] was -0.278 ± 0.4 and the “promoter activity interaction Z-score” value [3, 8] was -0.498 ± 0.88. The “promoter activity interaction Z-score” value [3, 9] was -0.368 ± 0.72, the “promoter activity interaction Z-score” value [3, 10] was 0.517 ± 0.91 and the “promoter activity interaction Z-score” value [3, 11] was 0.53 ± 0.53. For the same molecule, the “promoter activity interaction Z-score” value [3, 12] was -0.0465 ± 0.47, the “promoter activity interaction Z-score” value [3, 13] was -0.206 ± 0.084 and the “promoter activity interaction Z-score” value [3, 14] was 0.0253 ± 0.099. The “promoter activity interaction Z-score” value [3, 15] was -0.564 ± 0.03, the “promoter activity interaction Z-score” value [3, 16] was -0.172 ± 0.36 and the “promoter activity interaction Z-score” value [3, 17] was -0.633 ± 0.39. The “promoter activity interaction Z-score” value [3, 18] was 0.15 ± 0.3, the “promoter activity interaction Z-score” value [3, 19] was -0.571 ± 0.48 and the “promoter activity interaction Z-score” value [3, 20] was 0.0676 ± 0.18. The “promoter activity interaction Z-score” value [3, 21] was -0.509 ± 0.51, the “promoter activity interaction Z-score” value [4, 6] was -0.265 ± 0.12 and the “promoter activity interaction Z-score” value [4, 7] was -0.27 ± 0.0046. The “promoter activity interaction Z-score” value [4, 8] was -0.311 ± 0.21, the “promoter activity interaction Z-score” value [4, 9] was -0.36 ± 0.21 and the “promoter activity interaction Z-score” value [4, 10] was -0.21 ± 0.083. For the same molecule, the “promoter activity interaction Z-score” value [4, 11] was -0.161 ± 0.02, the “promoter activity interaction Z-score” value [4, 12] was -0.36 ± 0.053 and the “promoter activity interaction Z-score” value [4, 13] was -0.318 ± 0.36. For the same molecule, the “promoter activity interaction Z-score” value [4, 14] was -0.205 ± 0.22, the “promoter activity interaction Z-score” value [4, 15] was -0.41 ± 0.026 and the “promoter activity interaction Z-score” value [4, 16] was -0.292 ± 0.098. For the same molecule, the “promoter activity interaction Z-score” value [4, 17] was -0.397 ± 0.33, the “promoter activity interaction Z-score” value [4, 18] was -0.492 ± 0.0079 and the “promoter activity interaction Z-score” value [4, 19] was -0.464 ± 0.087. For the same molecule, the “promoter activity interaction Z-score” value [4, 20] was -0.389 ± 0.024, the “promoter activity interaction Z-score” value [4, 21] was -0.476 ± 0.5 and the “promoter activity interaction Z-score” value [5, 6] was -0.648 ± 0.31. The “promoter activity interaction Z-score” value [5, 7] was -0.358 ± 0.66, the “promoter activity interaction Z-score” value [5, 8] was 0.771 ± 0.35 and the “promoter activity interaction Z-score” value [5, 9] was -0.943 ± 0.29. The “promoter activity interaction Z-score” value [5, 10] was -0.618 ± 1.8, the “promoter activity interaction Z-score” value [5, 11] was 0.4 ± 0.71 and the “promoter activity interaction Z-score” value [5, 12] was 0.609 ± 0.4. The “promoter activity interaction Z-score” value [5, 13] was -0.368 ± 0.54, the “promoter activity interaction Z-score” value [5, 14] was -0.0827 ± 0.073 and the “promoter activity interaction Z-score” value [5, 15] was -0.203 ± 0.14. For the same molecule, the “promoter activity interaction Z-score” value [5, 16] was -0.414 ± 0.69, the “promoter activity interaction Z-score” value [5, 17] was 0.14 ± 0.66 and the “promoter activity interaction Z-score” value [5, 18] was 0.133 ± 0.26. The “promoter activity interaction Z-score” value [5, 19] was -0.216 ± 0.12, the “promoter activity interaction Z-score” value [5, 20] was 0.188 ± 0.21 and the “promoter activity interaction Z-score” value [5, 21] was -0.969 ± 1.2.
